Screening data deposited in PubChem by National Center for Advancing Translational Sciences (NCATS).
BAZ2B block = BAZ2B (human) inhibition. AlphaScreen BAZ2B-H3K14Ac peptide displacement. hit rate 4.4% among 360,000. Potency, µM (titrated, usually from 114 µM), for the others: at the top dose activity change, negative = inhibition, actives largely listed as inhibitors; also: % is scaled to controls: 0 for no effect and ±100 for the full control effect; nearly all actives have a fitted effect of over 60% in size
Target sequence (Q9UIF8 whole entry, looked up): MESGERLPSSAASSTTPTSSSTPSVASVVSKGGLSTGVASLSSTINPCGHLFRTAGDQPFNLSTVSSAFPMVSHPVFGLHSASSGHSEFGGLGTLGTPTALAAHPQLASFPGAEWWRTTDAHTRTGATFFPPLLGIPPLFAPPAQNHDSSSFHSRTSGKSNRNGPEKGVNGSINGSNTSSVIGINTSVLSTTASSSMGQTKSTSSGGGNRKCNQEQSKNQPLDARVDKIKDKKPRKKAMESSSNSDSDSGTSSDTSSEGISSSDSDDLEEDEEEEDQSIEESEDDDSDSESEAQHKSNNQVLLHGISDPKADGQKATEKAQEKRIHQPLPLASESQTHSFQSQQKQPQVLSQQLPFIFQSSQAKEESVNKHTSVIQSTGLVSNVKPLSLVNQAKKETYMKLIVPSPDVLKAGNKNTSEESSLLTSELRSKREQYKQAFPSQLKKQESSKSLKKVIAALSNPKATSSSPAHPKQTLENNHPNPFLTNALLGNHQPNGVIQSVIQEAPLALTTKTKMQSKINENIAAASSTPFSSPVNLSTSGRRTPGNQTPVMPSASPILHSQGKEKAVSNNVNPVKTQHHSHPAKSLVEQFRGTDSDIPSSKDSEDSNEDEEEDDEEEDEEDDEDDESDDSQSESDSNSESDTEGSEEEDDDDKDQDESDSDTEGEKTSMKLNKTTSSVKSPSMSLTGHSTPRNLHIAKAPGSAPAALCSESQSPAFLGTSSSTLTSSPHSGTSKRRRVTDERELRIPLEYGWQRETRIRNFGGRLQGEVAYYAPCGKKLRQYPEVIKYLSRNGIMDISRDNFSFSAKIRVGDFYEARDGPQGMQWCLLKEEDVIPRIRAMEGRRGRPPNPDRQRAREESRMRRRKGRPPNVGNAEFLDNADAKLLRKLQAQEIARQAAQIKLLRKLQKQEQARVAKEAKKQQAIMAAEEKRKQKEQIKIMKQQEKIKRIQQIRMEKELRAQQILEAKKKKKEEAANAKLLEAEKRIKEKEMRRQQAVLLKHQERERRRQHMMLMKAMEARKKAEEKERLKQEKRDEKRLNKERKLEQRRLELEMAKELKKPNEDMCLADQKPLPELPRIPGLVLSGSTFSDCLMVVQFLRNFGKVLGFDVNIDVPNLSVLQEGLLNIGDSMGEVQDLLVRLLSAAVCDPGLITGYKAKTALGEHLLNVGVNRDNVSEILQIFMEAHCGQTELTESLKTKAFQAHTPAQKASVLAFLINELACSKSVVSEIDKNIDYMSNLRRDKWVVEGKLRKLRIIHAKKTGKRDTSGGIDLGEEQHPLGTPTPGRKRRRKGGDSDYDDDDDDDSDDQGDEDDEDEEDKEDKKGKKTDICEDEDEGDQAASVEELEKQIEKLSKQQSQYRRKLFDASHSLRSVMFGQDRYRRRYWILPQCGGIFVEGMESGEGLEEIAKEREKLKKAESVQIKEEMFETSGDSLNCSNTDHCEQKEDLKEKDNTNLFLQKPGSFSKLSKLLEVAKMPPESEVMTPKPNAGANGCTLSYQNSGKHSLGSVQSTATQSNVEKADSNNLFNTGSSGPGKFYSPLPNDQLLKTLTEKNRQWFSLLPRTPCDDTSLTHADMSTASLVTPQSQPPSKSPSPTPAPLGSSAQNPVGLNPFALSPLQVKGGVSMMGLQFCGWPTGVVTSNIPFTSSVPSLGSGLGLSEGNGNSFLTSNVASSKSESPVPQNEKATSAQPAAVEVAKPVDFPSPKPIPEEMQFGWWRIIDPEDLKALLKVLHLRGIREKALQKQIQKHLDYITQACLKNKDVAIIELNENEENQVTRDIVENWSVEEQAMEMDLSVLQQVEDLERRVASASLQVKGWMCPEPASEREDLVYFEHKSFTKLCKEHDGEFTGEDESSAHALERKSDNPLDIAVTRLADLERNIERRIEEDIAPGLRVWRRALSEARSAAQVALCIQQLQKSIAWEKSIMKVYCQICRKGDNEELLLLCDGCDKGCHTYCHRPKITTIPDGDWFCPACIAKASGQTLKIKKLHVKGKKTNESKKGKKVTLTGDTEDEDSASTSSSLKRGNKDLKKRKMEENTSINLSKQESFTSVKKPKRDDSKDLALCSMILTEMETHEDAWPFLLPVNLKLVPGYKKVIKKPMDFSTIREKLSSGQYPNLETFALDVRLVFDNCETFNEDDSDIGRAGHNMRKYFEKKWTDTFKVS
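AlphaScreen displacement: compounds (up to 110uM) incubated 30 min at room temperature with a preformed 50 nM BAZ2B/50 nM biotinylated H3K14Ac peptide complex in PBS pH 7.4 with Tween-20. Donor and acceptor beads at 10 ug/mL final added, 20 min light-protected before reading.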
PLK1 PBD block = PLK1 (human) polo-box domain binding inhibition | P53350 | Plk1 PBD binding of FITC phosphopeptide, fluorescence polarization | Potency, µM, without a hit: max response, negative = inhibition, most hits filed as inhibitors | hit rate 2.8% among 360,000 | AID 720504; also: series mostly up to about 57 µM; % is scaled to controls: 0 for no effect and ±100 for the full control effect; nearly all actives have a fitted effect of over 65% in size
JMJD2A Tudor = JMJD2A Tudor domain (human) inhibition. O75164. AlphaScreen JMJD2A-Tudor / H3K4me3 peptide binding. Potency, µM (series often up to 114 µM), for the others: at the top dose activity change, negative = inhibition, hits mostly inhibitors. hit rate 4.4% among 390,000. AID 504339; also: % is scaled to controls: 0 for no effect and ±100 for the full control effect; nearly all actives have a fitted effect of over 50% in size
G9a block = blocks human histone lysine methyltransferase G9a; Q96KQ7; G9a H3K9 monomethylation, AlphaScreen, 2 h; Potency, µM (series often up to 102 µM), inactives show top-dose activity, negative = inhibition, actives largely listed as inhibitors; hit rate 8.8% among 350,000; also: % is scaled to controls: 0 for no effect and ±100 for the full control effect; nearly all actives have a fitted effect of over 75% in size
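Enzyme 20 nM + cpd, 15 min RT; add b-H3K9 pep 500 nM / SAM 20 uM; 2 h RT; anti-H3K9me1 Ab 0.5 ug/mL + SA donor / anti-rabbit acceptor beads 20 ug/mL each, 10 min; AlphaScreen read.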
Sfp PPTase inh = Sfp phosphopantetheinyl transferase inhibition; hit rate 3.5% among 310,000; Q9F4F7; Biochemical Sfp PPTase activity, qHTS; AID 1490; Potency, µM, for the others: largest response in the series, negative = inhibition, hits mostly inhibitors;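 also: the enzyme is Sfp with the accession as filed and its product quenches rhodamine fluorescence; 0% = enzyme reaction without inhibitor and -100% = no enzyme wells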
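Buffer: 50 mM Hepes-Na pH 7.6, 10 mM MgCl2, 0.01% Nonidet P-40, 0.01% BSA. Enzyme 15 nM, pre-exposed to compound 15 min; substrates then added and fluorescence change tracked over 30 min.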
HP1b binding inh = HP1-beta chromodomain-methylated histone interaction inhibition; Potency, µM (doses to about 114 µM), for inactives: top-dose activity change, negative = inhibition, hits mostly inhibitors; hit rate 0.56% among 390,000; AlphaScreen HP1-beta / biotin-H3K9me3 peptide binding; also: nearly all actives have a fitted effect of over 70% in size
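Compound inhibition of the preformed complex between 50 nM HP1-beta and 50 nM biotinylated H3K9me3 peptide was read by AlphaScreen. Buffer was PBS pH 7.4 with 0.01% Tween-20. Incubations ran 30 min at room temperature, with 10 ug/mL donor/acceptor beads.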
* hit, by the source's call; ? = inconclusive; / = not tested or not shown; [ ] = remark or other dose. Hits are enriched below; roughly 12% of the tested compounds scored in any of these assays. Calls follow the shape of the dose curve; as a rule, active = well fitted curve in the direction sought with a large enough effect; inconclusive = small, poorly fitted or top-dose-only effect, or another doubt; inactive = no such curve, though single readings can be large; an effect the other way counts as inactive or inconclusive. Potency is read from the fitted curve at half-maximal effect.

SMILES	BAZ2B block	PLK1 PBD block	JMJD2A Tudor	G9a block	Sfp PPTase inh	HP1b binding inh
CCOc1ccccc1NC(=O)CSc1nccn1Cc1ccc(F)cc1	?	/	-27.4%	-32.5%[59 µM]	/	8.5%[57 µM]
CCN(CC)c1ccc(C2CC(=O)NC3=C2C(=O)CC(C)(C)C3)cc1 (stereo not given)	-32.7%	-2.1%	-19.0%	50.1µM*	-2.2%	6.8%
CC(=O)Nc1ccc(SCC(=O)NCC2(N3CCCCC3)CCCCC2)cc1	/	11.9µM*	-8.9%	/	/	32.9%
Cc1nnc(SCC(=O)NC(=O)NC(C)(C)C)n1N	4.2%	26.7µM*	?	?	?	?
CCC(O)(c1ccccc1)C(CN1CCOCC1)c1ccccc1 (stereo not given)	-8.2%	-8.6%	-18.5%	-2.3%	8.5%	20.4%
S=c1[nH]nc(Cc2sc(-c3ccccc3)nc2-c2ccccc2)o1	?	-25.6%	-31.9%	28.2µM*	6.4%	1.5%
O=C(CCC1CCN(Cc2nccs2)CC1)Nc1ccccc1	/	-19.6%	/	/	/	/
COc1ccc(NC(=O)CSc2nnc(Cc3cccn3C)n2-c2ccc(C)cc2)cc1OC	?	-6.3%	?	?	-5.0%	?
Cc1cc(C(=O)NP(=O)(N2CCOCC2)N2CCOCC2)c(C)n1-c1ccc(N(C)C)cc1	?	-5.7%	?	22.4µM*	-17.5%	-11.8%
CCC1(C)Cc2ccccc2/C(=C/C(=O)N2CCCCC2)N1 (stereo not given)	?	-14.0%	?	39.8µM*	14.4%	0.2%
COc1cc(C(=O)O)ccc1Cl	-32.6%	-2.1%	-10.3%[11.4 µM]	?	32.4%	71.6%
O=C(CCl)N1c2ccccc2Oc2ccc3ccccc3c21	/	8.44µM*	56.2µM*	/	/	70.8µM*
CC(C)=C1C2CCC1C1C(=O)N(c3ccc4c(c3)OCO4)C(=O)C21 (stereo not given)	0.1%	-0.2%	-2.1%	-6.9%[59 µM]	4.4%	27.0%
Cc1[nH]c2ccccc2c1/C=N/NC(=O)CCC(=O)Nc1ccccc1	-13.9%	23.8µM*	-16.5%[11.4 µM]	-7.5%	7.2%	-18.9%
S=C(c1c[nH]c2ccccc12)N1CCOCC1	-20.2%	15µM*	-26.4%	11.2µM*	22.4µM*	?
O=C(NC1CCCCC1)c1cnn2c(C(F)(F)F)cc(-c3ccco3)nc12	7.1%	?	-21.2%	-5.1%[59 µM]	-24.4%	19.9%
COc1ccc(-n2c(Cc3cccn3C)nnc2SCC(=O)Nc2cccc(OC)c2)cc1	?	-0.9%	-34.3%	50.1µM*	-12.0%	10.8%
CC(C)OC(=O)c1c(NC(=O)c2cc3nc(-c4ccccc4)cc(C(F)(F)F)n3n2)sc2c1CCCC2	-2.3%	/	-19.7%	12.6µM*	/	-5.8%
CCn1c(=O)c2cc(C(=O)N(CCCOC(C)C)Cc3ccco3)sc2c2ccccc21	-23.9%	/	-15.8%	-7.4%[59 µM]	/	32.3%
COCCC(=O)N1CCC(Oc2ccc(C(=O)NC(C)CCn3cccn3)cc2)CC1 (stereo not given)	-3.0%	0.3%	4.4%	7.5%	12.3%	48.2%
COc1cc(NC(=O)[C@H]2O[C@@H](n3cnc4c(N)ncnc43)[C@H](O)[C@@H]2O)cc(OC)c1OC	/	-4.6%	/	/	/	/
COCc1cc(C)nc(OCC(=O)N/N=C/c2ccc(OC)c(OC)c2)c1C#N	-13.3%	-21.1%	-5.7%	?	-6.6%	14.3%
COc1cc(S(=O)(=O)N(Cc2cccnc2)Cc2cccc(OC)c2OC)ccc1-n1cnnn1	79.4µM*	-2.1%	0.7%	17.8µM*	-18.9%	15.9%
Cn1cc(S(=O)(=O)N2CCCCCC2)cc1C(=O)N1CCN(c2ccc(Cl)cc2)CC1	?	/	?	-10.0%[59 µM]	/	-2.3%[57 µM]
Cc1ccccc1CCNC(=O)c1ccc2c(c1)c(C)c(C)n2C	?	/	?	?	/	-10.2%
Cc1ccc(Nc2ccc(S(=O)(=O)N3CCOCC3)cc2[N+](=O)[O-])c(C)c1	10µM*	3.2%	?	35.5µM*	-11.7%	?
O=C(CSc1n[nH]c(-c2ccccc2)n1)c1ccc(O)c(O)c1	44.7µM*	-6.7%	63.1µM*	7.94µM*	-14.2%	-13.4%
CCOc1ccc(C(=O)NCC(=O)Nc2ccc3c(c2)OCO3)cc1OCC	-14.9%	5.1%	?	50.1µM*	/	-8.9%
COc1cccc2cc(C(=O)N3C(C)CCCC3C)c(=O)oc12 (stereo not given)	13.9%	-8.4%	-4.8%	7.3%[59 µM]	3.1%	8.2%
COc1ccc(CNC(=O)c2sc3nc4n(c(=O)c3c2C)CCC4)cc1	-20.7%	/	-29.6%	-37.9%[59 µM]	/	-6.3%
